Compounds without any hit were thinned out: in the full panel of roughly 83,000, 20% have a hit.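 Single-dose data. Exposure time 48 hours. Values below 10 considered active.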 Activity calls are given as the source filed them.
How the values were obtained:
Assay in all cases: NCI-60 one-dose screen, 48 h (100 = growth as untreated, 0 = no growth, -100 = all killed)
NCI-H23 lung = settings: 10 µM unless noted
NCI-H226 lung = settings: 10 µM unless noted
NCI-H322M lung = settings: 10 µM unless noted
NCI-H460 lung = settings: 10 µM unless noted
HOP-92 NSCLC = settings: 10 µM unless noted
NCI-H522 lung = settings: 10 µM
786-0 renal = settings: 10 µM unless noted
COLO 205 colon = settings: 10 µM unless noted
A549/ATCC NSCLC = settings: 10 µM unless noted

Structure (SMILES) | growth (NCI-H23 lung) | growth (NCI-H226 lung) | growth (NCI-H322M lung) | growth (NCI-H460 lung) | growth (HOP-92 NSCLC) | growth (NCI-H522 lung) | growth (786-0 renal) | growth (COLO 205 colon) | growth (A549/ATCC NSCLC)
O=C1/C(=C/c2ccccc2O)C(=S)SN1Cc1ccco1 | 105% (inactive) | 103% (inactive) | 90.3% (inactive) | 106% (inactive) | 97.7% (inactive) | 83.2% (inactive) | 103% (inactive) | 113% (inactive) | –
O=[N+]([O-])c1cc([N+](=O)[O-])c(N2CCCC2)cc1NN=C(c1ccc(O)cc1)c1ccc(O)cc1 | 9.44% (active) | 94.8% (inactive) | 91.7% (inactive) | 9.13% (active) | 87.7% (inactive) | -42% (active) | 0.661% (active) | 30.6% (inactive) | –
CC(C)C[C@H](NC(=O)/C=C/Cn1ccc2ccccc2c1=O)B(O)O | 56.3% (inactive) | -15.5% (active) | 85.4% (inactive) | 84.6% (inactive) | 99.7% (inactive) | – | 55.1% (inactive) | 49.7% (inactive) | 69% (inactive)
N#CC1c2ccccc2C=CN1C(=O)N(c1ccccc1)c1ccccc1 (stereo not given) | 66.6% (inactive) | 95.9% (inactive) | 103% (inactive) | 101% (inactive) | 45.6% (inactive) | – | 95.5% (inactive) | -41.6% (active) | 91.4% (inactive)
Cn1c(=O)c2[nH]c(=S)n(Cc3ccccc3)c2n(C)c1=O | 93.1% (inactive) | 104% (inactive) | 118% (inactive) | 110% (inactive) | 91.8% (inactive) | – | 102% (inactive) | 109% (inactive) | 95.2% (inactive)
O=C(N/N=C/c1cccc(O)c1O)c1ccccc1 | 28.2% (inactive) | 17.3% (inactive) | 13.9% (inactive) | 3.29% (active) | -4.33% (active) | – | 22% (inactive) | 5.29% (active) | 6.43% (active)
CCCCCc1c(C)[nH]c(/C=C2\N=C(c3ccc[nH]3)C=C2Oc2ccc(Cl)cc2)c1C | -46.3% [100 µM] (active) | 11.9% [100 µM] (inactive) | 20.5% [100 µM] (inactive) | 2.82% [100 µM] (active) | -10.7% [100 µM] (active) | – | -18.2% [100 µM] (active) | -85.5% [100 µM] (active) | -51.5% [100 µM] (active)
Cc1ccc2nc3c(n2c1)C(=O)C(=O)c1ccccc1-3 | -12.4% (active) | -44.1% (active) | -80.7% (active) | -71.1% (active) | -77.2% (active) | – | -81% (active) | -69.2% (active) | -77.3% (active)
CCC(C)C1NC(=O)C(CCNCS(=O)(=O)O)NC(=O)C(NC(=O)C(CCNCS(=O)(=O)O)NC(=O)C(NC(=O)C(CCNCS(=O)(=O)O)NC(=O)CCCCC(C)C)C(C)O)CCNC(=O)C(C(C)O)NC(=O)C(CCNCS(=O)(=O)O)NC(=O)C(CCNCS(=O)(=O)O)NC(=O)C(C(C)CC)NC1=O (stereo not given) | 66.6% (inactive) | 77% (inactive) | 70.3% (inactive) | 48.8% (inactive) | 95.8% (inactive) | 10.5% (inactive) | 93.1% (inactive) | 1.57% (active) | –
O=C(CSc1nnc(-c2cc(-c3ccccc3)nc3ccccc23)o1)c1ccc(Br)cc1 | 106% (inactive) | 104% (inactive) | 103% (inactive) | 106% (inactive) | 114% (inactive) | – | 104% (inactive) | 119% (inactive) | 105% (inactive)

From PubChem BioAssay (NCI)
